From PubChem BioAssay AID1159580 (chemical genetic matrix, 2015)
About 2,000 (36%) of roughly 5,500 compounds were called active. Another 18% or so got no clear call; they are omitted. No stated cut-off is given here; in the data, active means normalized growth mostly below about 0.91 (no sharp cut-off); inconclusive means no clear call, values can overlap the other calls; inactive means mostly above about 0.92. Some of the results follow.

Assay: chemical genetic growth profiling, strain panel (AID 1159580);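 further: tested at 20 µM; growth read once vehicle control cultures reached saturation at 30 °C; 1 = growth at the plate median or of vehicle wells; lower values mean less growth of the strain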
Conditions: growth OD
[1] = S. cerevisiae deletion strains, locus YAL013W, strain DEP1, active compounds read low
[2] = S. cerevisiae deletion strains, locus YBR229C, strain ROT2, active compounds read low
[3] = S. cerevisiae deletion strains, locus YDL101C, strain DUN1, active compounds read low
[4] = S. cerevisiae deletion strains, locus YDR150W, strain NUM1, active compounds read low
[5] = S. cerevisiae deletion strains, locus YEL061C, strain CIN8, active compounds read low
[6] = S. cerevisiae deletion strains, locus YGR078C, strain PAC10, active compounds read low
[7] = S. cerevisiae deletion strains, locus YHR030C, strain SLT2, active compounds read low
[8] = S. cerevisiae deletion strains, locus YHR087W, strain rtc3, active compounds read low
[9] = S. cerevisiae deletion strains, locus YJL187C, strain SWE1, active compounds read low
[10] = S. cerevisiae deletion strains, locus YJR043C, strain POL32, active compounds read low
[11] = S. cerevisiae deletion strains, locus YJR075W, strain HOC1, active compounds read low
[12] = S. cerevisiae deletion strains, locus YKL190W, strain CNB1, active compounds read low
[13] = S. cerevisiae deletion strains, locus YLR039C, strain RIC1, active compounds read low
[14] = S. cerevisiae deletion strains, locus YLR058C, strain SHM2 (second series), active compounds read low
[15] = S. cerevisiae deletion strains, locus YLR085C, strain ARP6, active compounds read low
[16] = S. cerevisiae deletion strains, locus YLR262C, strain YPT6, active compounds read low
[17] = S. cerevisiae deletion strains, locus YML094W, strain GIM5, active compounds read low
[18] = S. cerevisiae deletion strains, locus YMR219W, strain ESC1, active compounds read low
[19] = S. cerevisiae deletion strains, locus YMR263W, strain SAP30, active compounds read low
[20] = S. cerevisiae deletion strains, locus YNL128W, strain TEP1, active compounds read low
[21] = S. cerevisiae deletion strains, locus YNL153C, strain GIM3, active compounds read low
[22] = S. cerevisiae deletion strains, locus YNL298W, strain CLA4 (second series), active compounds read low
[23] = S. cerevisiae deletion strains, locus YNL322C, strain KRE1, active compounds read low
[24] = S. cerevisiae deletion strains, locus YNR030W, strain Alg12, active compounds read low
[25] = S. cerevisiae deletion strains, locus YPL055C, strain LGE1, active compounds read low
[26] = S. cerevisiae deletion strains, locus YPL241C, strain CIN2, active compounds read low
[27] = S. cerevisiae deletion strains, locus YPR135W, strain CTF4, active compounds read low

Measured: normalized growth

COc1ccc(CCNC(=O)c2ccccc2Cl)cc1OC
inactive: [1] 0.993 | [2] 0.987 | [3] 1 | [4] 0.991 | [5] 0.968 | [6] 1 | S. cerevisiae deletion strains, locus YGR229C, strain SMI1, active compounds read low 0.988 | [7] 1.01 | [8] 0.97 | [9] 0.984 | [10] 1 | [11] 0.994 | [12] 0.997 | [13] 1.03 | [14] 1 | [15] 0.973 | [16] 1.02 | [17] 0.993 | [18] 0.981 | [19] 0.993 | [20] 0.983 | [21] 0.988 | [22] 1.01 | [23] 1.01 | [24] 1.03 | [25] 0.976 | [26] 1.02 | [27] 1.06 | S. cerevisiae strains, strain wild type, active compounds read low 1.01

Nc1ccccc1C(=O)NCCc1ccc(Cl)cc1
active: [9] 0.928 | [11] 0.888
inactive: [1] 0.979 | [2] 0.949 | [3] 0.987 | S. cerevisiae deletion strains, locus YDL134C, strain PPH21, active compounds read low 0.949 | [4] 0.916 | [5] 0.956 | [6] 0.97 | [7] 0.773 | [8] 0.927 | [10] 0.964 | [12] 0.947 | [13] 0.969 | [14] 0.961 | [15] 0.832 | [16] 0.908 | [17] 0.938 | [18] 0.962 | [19] 0.997 | [20] 0.993 | [21] 0.974 | [22] 0.939 | [23] 0.963 | [24] 0.942 | [25] 1.08 | [26] 0.902 | [27] 0.767
